# In the library only some 2.5% were active in any assay of this set; here they are far more common.
# TMEM16A inh: inhibitors of mouse TMEM16A calcium-activated chloride channel; Q8BHY3; HEK293 TMEM16A/YFP iodide influx fluorescence, ionomycin; normalized B-score (activity score, 25-100; higher = stronger inhibition) at 10 µM; 310,000 compounds, 1.2% hits; AID 588511;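 active = ratio plate-corrected score three or more library SD toward inhibition, starting fluorescence score within five deviations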;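 note: score derived from kinetic fluorescence span divided by baseline fluorescence per well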
# PKA-R1A act: PKA-R1A complex activation | P00514+P68181 | PKA-R1A dissociation, Cy5-IP20 fluorescence polarization; scaled: DMSO 0%, 113 µM cGMP 100% | activation, % at 11.4 µM | 340,000 compounds, 0.083% hits;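 active = percent activation above the mean of all tested compounds plus 3 SD, cut at about 19% in these data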;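 note: higher means more PKAc released from R1A so a rise in polarization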
# PKA-R2B act: activators of human PKA-R2B complex | PKA-R2B holoenzyme dissociation, Cy5-IP20 fluorescence polarization; R2B truncated from residue 108, S112A mutant; 0% DMSO only, 100% 113 µM cGMP | 340,000 compounds, 0.079% hits | activation, % at 11.4 µM;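 active = activation above a cutoff set at the mean over all compounds plus 3 SD, cut at about 18% in these data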;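 note: higher means more holoenzyme dissociation and a rise in polarization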
# CHT block: human CHT choline transport inhibition; Q9GZV3; AID 488975; 310,000 compounds, 0.86% hits; CHT-expressing cells, membrane potential dye, choline response; hits give low values; B-score at 10 µM;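 active = B-score over 3 SD under the library average, and starting fluorescence ratio not unusually high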;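 note: choline stimulus applied at its EC90 after an EC20 pre-addition; B-score computed on integrated fluorescence ratio after choline addition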
# Target sequence (Q9GZV3 whole entry, looked up): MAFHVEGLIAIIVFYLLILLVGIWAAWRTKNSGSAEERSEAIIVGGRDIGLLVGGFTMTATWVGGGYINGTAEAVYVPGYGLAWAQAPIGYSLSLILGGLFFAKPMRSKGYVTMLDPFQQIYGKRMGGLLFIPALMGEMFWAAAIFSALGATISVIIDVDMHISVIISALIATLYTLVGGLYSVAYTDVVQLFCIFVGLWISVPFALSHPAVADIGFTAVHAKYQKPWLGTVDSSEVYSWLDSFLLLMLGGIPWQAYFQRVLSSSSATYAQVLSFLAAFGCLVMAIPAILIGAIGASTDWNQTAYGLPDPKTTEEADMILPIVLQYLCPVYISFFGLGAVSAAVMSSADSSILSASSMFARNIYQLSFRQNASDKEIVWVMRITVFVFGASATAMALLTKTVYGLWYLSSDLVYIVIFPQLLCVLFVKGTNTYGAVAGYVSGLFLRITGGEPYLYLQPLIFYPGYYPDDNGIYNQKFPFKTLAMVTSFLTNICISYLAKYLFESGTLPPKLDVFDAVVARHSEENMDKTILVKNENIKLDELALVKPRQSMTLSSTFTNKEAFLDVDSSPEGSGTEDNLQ
# TMEM16A act: activators or potentiators of mouse TMEM16A chloride channel; Q8BHY3; HEK293 TMEM16A/YFP-H148Q/I152L, iodide quench fluorescence; hits give low values; B-score at 10 µM; 340,000 compounds, 0.3% hits; AID 623877;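 active = fluorescence-ratio B-score plate-corrected deviation score at least 3 library SD below zero, with starting fluorescence score within 5 deviations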;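 note: channel opened by trigger with iodide after compound preincubation; score built on the fluorescence ratio of max minus min over baseline; more negative score means more quench and so TMEM16A activation or potentiation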
# CHT allo act: human CHT allosteric activation; Q9GZV3; CHT-expressing cells, membrane potential dye, choline EC20; hits give high values; LV-AA mutant CHT in HEK293 cells; B-score at 10 µM; 310,000 compounds, 0.49% hits; AID 488977;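 active = initial fluorescence not abnormally high and integrated response B-score, plate-corrected, over 3 SD above library mean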
# Numbers without * were called inactive; i = inactive; nt = not tested or not shown.
SMILES,TMEM16A inh,PKA-R1A act,PKA-R2B act,CHT block,TMEM16A act,CHT allo act
Cc1ccc(S(=O)(=O)N2[C@@H](c3ccc(Br)cc3)C(C(=O)O)=CC[C@H]2c2ccc(C(C)C)cc2)cc1,nt,-5,0,nt,nt,nt
O=c1cc(C(F)(F)F)nc(SC/C=C/c2ccccc2)[nH]1,100*,5,-5,i,i,i
O=C(Nc1ccc(Cl)c(S(=O)(=O)Nc2ccccc2Cl)c1)c1cccs1,25*,-7,-7,i,i,i
CCCCN(C(=O)c1ccc(S(=O)(=O)N(C)C)cc1)c1nc2ccccc2s1,i,-12,-6,i,-9*,i
CCCOC(=O)c1ccc(NC(=O)/C=C/c2cccs2)cc1,25*,-4,-8,i,i,i
Cc1cc(C)c(C)c(S(=O)(=O)N2CCC(C(=O)NCCCN3CCOCC3)CC2)c1C,nt,5,-1,nt,i,nt
COc1ccc(-c2noc(C3CCCN(C(=O)c4ccccc4)C3)n2)cc1 (centres undefined),i,-3,1,i,i,i
CC(=O)Nc1ccc(NC(=O)c2ccccc2Sc2ccc([N+](=O)[O-])cc2Cl)cc1,i,13,5,i,i,i
CC(C)Cn1c(N)c(C(=O)COC(=O)c2ccc(F)cc2)c(=O)n(C)c1=O,i,-5,-10,i,i,i
O=C(Nc1ncc(S(=O)(=O)c2ccc([N+](=O)[O-])cc2)s1)c1ccc2ccccc2c1,100*,-4,4,i,i,i
CC(=O)c1ccc(NC(=O)CN2c3cccc4cccc(c34)S2(=O)=O)cc1,nt,1,-10,nt,-4.7*,nt
COc1cccc(-n2c([S-])c(C(=O)Nc3ccc(S(=O)(=O)N4CCOCC4)cc3)[n+]3cc(C(N)=O)ccc23)c1,i,-9,4,i,i,i
O=C(NCc1ccccn1)C(=O)NCC1OCCN1S(=O)(=O)c1ccc(Cl)cc1 (centres undefined),i,5,-5,i,i,i
CC1=N/C(=C\c2ccccc2Cl)C(=O)O1,i,-14,5,i,i,i
Nc1ccccc1-c1nc2ccccc2[nH]1,i,-6,-6,i,i,i
CC1=C/C(=N\OS(=O)(=O)c2ccccc2)C(C(C)C)=CC1=O,i,0,-9,i,-5*,i
CCCN1CCc2c(sc(NC(=S)NC(=O)c3ccccc3)c2C#N)C1,i,-13,0,i,-5.4*,i
CCC1CCCCN1S(=O)(=O)c1ccc(C(=O)Nc2nnc(-c3ccccc3Cl)o2)cc1 (centres undefined),100*,7,2,i,i,i
Cc1ccc(S(=O)(=O)N2CCCN(c3nc4cc(C)ccc4cc3C#N)CC2)cc1,i,-11,3,i,-14*,i
C(=N\n1c2ccccc2c2ccccc21)/c1ccccc1,i,-10,-2,i,i,i
COc1cc(C)c(C)cc1S(=O)(=O)N1CCCCC1c1cccnc1 (centres undefined),i,-10,-10,i,-6*,i
Cc1ccccc1NC(=O)OCc1cccnc1Sc1ccc(Cl)cc1,i,11,-2,i,i,i
Cc1c(C(C)C)c(=O)n(-c2ccc(S(=O)(=O)NC3CCCCC3)cc2)n1C,i,nt,nt,i,i,i
CCC(C)NC(=O)CN1c2cccc3cccc(c23)S1(=O)=O (centres undefined),i,3,1,i,-7.2*,i
CC(C)Cc1ccc(C(C)C(=O)OCC(=O)c2c[nH]c3ccccc23)cc1 (centres undefined),100*,-1,6,i,i,i
CNc1c(NS(=O)(=O)c2ccc(OC)c(Cl)c2)c(=O)oc2ccccc12,i,2,9,i,i,i
Cc1oc2cc3oc(=O)c(CCC(=O)NCCCN4CCOCC4)c(C)c3cc2c1C,i,-7,6,i,i,i
COc1cccc(C2=Nn3c(nnc3-c3ccccc3O)SC2)c1,i,-8,-6,i,i,i
